VP16 counter – counter-screen for ROR gamma inhibitors: Gal4-VP16 reporter | Drosophila S2 Gal4-VP16 UAS-luciferase, luminescence, 20 h | Potency, µM (highest dose often 53.6 µM), without a hit: at the top dose activity, negative = inhibition, most hits filed as inhibitors | 310,000 compounds, 3.5% hits | AID 2546;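 further: Gal4-VP16 expression switched on by copper sulfate through the metallothionein promoter; potency means the concentration at half of the fitted maximal effect; nearly all actives have a fitted effect of over 50% in size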
IL-1B inflam inh – blocks inflammasome-driven IL-1 beta release | THP-1 LPS/ATP IL-1B secretion, AlphaLISA, 16 h; active compounds read low | activity change, % at 57.5 µM | 360,000 compounds, 4.7% hits | AID 743279; in the data active means activity change below about -50%; inconclusive means mostly about -30% to -49%
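Secreted IL-1B measured by AlphaLISA bead assay after 16 h compound exposure of THP-1 cells; compounds (final up to 57.5 uM) added 1 h before LPS (250 ng/mL) and ATP (1.25 mM) stimulation; lower signal means less secretion.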
RORgamma inh – blocks mouse ROR gamma transcriptional activity; P51450; Drosophila S2 Gal4-RORgamma UAS-luciferase reporter, 20 h; Potency, µM (titrated, usually from 53.6 µM), for the others: at the highest dose activity change, negative = inhibition, hits mostly inhibitors; 310,000 compounds, 5.4% hits; further: potency means the concentration at half of the fitted maximal effect; nearly all actives have a fitted effect of over 60% in size
Target sequence (P51450 whole entry, looked up, the tested form may be a part): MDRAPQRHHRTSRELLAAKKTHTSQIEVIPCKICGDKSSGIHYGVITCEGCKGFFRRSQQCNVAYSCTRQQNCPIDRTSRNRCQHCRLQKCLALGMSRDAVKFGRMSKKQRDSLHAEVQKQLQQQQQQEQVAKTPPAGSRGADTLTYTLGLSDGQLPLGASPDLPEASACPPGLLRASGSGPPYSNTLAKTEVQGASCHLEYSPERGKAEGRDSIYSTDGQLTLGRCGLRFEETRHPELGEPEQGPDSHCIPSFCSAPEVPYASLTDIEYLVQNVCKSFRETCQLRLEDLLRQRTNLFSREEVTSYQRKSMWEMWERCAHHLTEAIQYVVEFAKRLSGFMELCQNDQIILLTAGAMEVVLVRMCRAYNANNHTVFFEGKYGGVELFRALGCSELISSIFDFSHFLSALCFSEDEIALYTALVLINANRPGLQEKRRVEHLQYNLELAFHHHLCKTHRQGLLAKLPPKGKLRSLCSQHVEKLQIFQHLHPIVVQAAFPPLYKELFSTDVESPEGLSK
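Using a luciferase readout, inhibitors were identified by reduced reporter activity in Drosophila cells coexpressing a copper-inducible Gal4–ROR gamma fusion and UAS-driven Photinus luciferase, incubated 20 hr after 700 uM copper sulfate.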
ELG1 repair inh – blocks ELG1-dependent DNA repair in HEK293T cells; HEK293T ELG1-luciferase reporter, luminescence, 16 h; DNA damage induced by 5-fluorouridine; Potency, µM (highest dose often 46.1 µM), for inactives: at the top dose activity change, negative = inhibition, actives largely listed as inhibitors; 330,000 compounds, 2.3% hits; further: potency means the concentration at half of the fitted maximal effect; nearly all actives have a fitted effect of over 55% in size
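In this reporter screen, reduction of luminescence relative to DMSO vehicle indicated activity. Compounds and 5-fluorouridine were added together to 2,000 cells per well, incubated for 16 hr at 37 °C, then developed with ONE-Glo.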
DT40 TDP1 no CPT – qHTS for Inhibitors of human tyrosyl-DNA phosphodiesterase 1 (TDP1): qHTS in cells in absence of CPT | DT40 Tdp1-/- hTDP1 cells, no CPT, ATP luminescence, 48 h | Potency, µM (highest dose often 46.2 µM), for inactives: at the top dose activity change, negative = growth inhibition, hits mostly inhibitors | 420,000 compounds, 15% hits; further: potency means the concentration at half of the fitted maximal effect; nearly all actives have a fitted effect of over 55% in size
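Chicken DT40 Tdp1-/- cells complemented with human TDP1, screened without camptothecin (DMSO vehicle only), 400 cells/well. Compounds pin-transferred, cells incubated at 37 °C for at least 48 hr. Growth read as ATP-dependent luminescence (CellTiter-Glo, 30 min at RT).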
TDP1 cell CPT – growth inhibition of DT40 Tdp1-/-;hTDP1 cells with camptothecin (screen for TDP1 inhibitors) | Potency, µM (highest dose often 46.2 µM), for the others: top-dose activity change, negative = growth inhibition, most hits filed as inhibitors | 420,000 compounds, 12% hits | AID 686979 | chicken DT40 Tdp1-/-;hTDP1 cells + 20 nM CPT, ATP luminescence, 48 h; further: potency means the concentration at half of the fitted maximal effect; nearly all actives have a fitted effect of over 55% in size
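Chicken DT40 Tdp1-/- cells stably complemented with human TDP1 were seeded at 400 cells/well in medium containing 20 nM camptothecin, exposed to pin-transferred compounds, and grown at 37 °C for at least 48 hr. Viability was read as ATP luminescence.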
* hit, by the source's call; u = inconclusive; x = no result given. The list is not random: actives were taken first. Their share in the collection is about 21%. Unless noted, the call rests on the fitted dose curve; in most records, active means well fitted curve in the direction sought with a large enough effect; inconclusive means small, poorly fitted or top-dose-only effect, or another doubt; inactive means no such curve, though single readings can be large; an effect the other way counts as inactive or inconclusive. On the % scale 0 is the no-effect control and ±100 the full control effect.

SMILES	VP16 counter	IL-1B inflam inh	RORgamma inh	ELG1 repair inh	DT40 TDP1 no CPT	TDP1 cell CPT
COc1ccc(NC(=O)CN(C)C(=O)c2ccccc2SCC(=O)N2CCCC2)cc1	x	18	x	-1%	-16%	-8%
C=C(C)Cn1c(NCCC)nc2c1c(=O)n(C)c(=O)n2C	-8%	30	9%	-4%	u	u
Cc1ccc(Cl)cc1N(C)C(=O)c1noc2c1CCCCC2	x	x	x	x	-30%	u
Cc1cc(-n2c(C)cc(C(=O)COc3ccccc3[N+](=O)[O-])c2C)no1	1%	0	26%	-18%	23µM*	16µM*
Cc1ccc2c(c1)nnn2C1CCN(S(=O)(=O)c2ccc(C(=O)N(C)C)cc2)CC1	u	5	169%	18µM*	u	-23%
C/C(=C\C(=S)Nc1ccccc1)Nc1cccc2ccccc12	u	-7	16µM*	6%	23µM*	u
O=C(NCc1ccccc1)c1cc2ccc(O)cc2oc1=O	7.1µM*	12	2.2µM*	u	u	u
COc1ccc(-c2cc(C(F)(F)F)n3nc(C(=O)N4CCCCC4)cc3n2)cc1	1%	-53*	22%	-4%	23µM*	16µM*
COc1ccc(-c2cc(C(F)(F)F)n3nc(C(N)=O)cc3n2)cc1	x	23	x	x	-14%	1%
O=Nc1ccc(NOC(=O)c2ccc(Br)cc2)cc1	2%	x	20%	3%	x	x
Cc1ccc(NC(=O)Cn2c(=O)ccc3cc(S(=O)(=O)N4CCC(C)CC4)ccc32)c(C)c1	x	x	x	x	23µM*	u
CC(=O)NC1CCCC1C#N (stereo not given)	x	x	x	x	-6%	-3%
CCCN1CN=C(Nc2nc3ccccc3o2)NC1	-12%	16	-20%	u	9%	-21%
Cc1cc(C)c(S(=O)(=O)N2CCN(C(=O)c3cc4ccccc4oc3=O)CC2)c(C)c1	x	-17	x	u	u	21µM*
CC(C)[C@H](NC(=O)OC(C)(C)C)c1cc(C(=O)N2CCOCC2)c(N)s1	x	17	x	x	u	-30%
C=CCn1cc(C(=O)N2CCc3ccccc3C2)c(=O)c2cc(S(=O)(=O)N(CC)CC)ccc21	-5%	-25	u	u	18µM*	u
Cc1c(C(=O)Nc2ccc(S(=O)(=O)NCC3CCCO3)cc2)cccc1[N+](=O)[O-] (stereo not given)	-16%	-14	u	-15%	u	u
CCOc1cccc(CNc2ccc(O)cc2)c1OCc1ccc(Cl)cc1	u	-3	u	u	u	15µM*
CC(=O)c1nn(-c2cccc(Br)c2)cc1C(=O)c1ccccc1	u	-5	u	16%	-20%	-2%
O=C(Nc1cc(C(F)(F)F)ccc1Cl)C1CCN(c2nnc(-n3cccc3)s2)CC1	-26%	-3	32%	13%	u	-28%
CC1CCN(S(=O)(=O)c2ccc3c(c2)oc(=O)n3CC(=O)NCc2ccc3c(c2)OCO3)CC1	u	-17	-30%	10µM*	u	u
Clc1ccc(-c2nc(NCCCN3CCOCC3)c3ccccc3n2)cc1	2%	-75*	8%	23µM*	18µM*	u
Cc1ccc(C)c(-c2csc(N/N=C/c3ccco3)n2)c1	-13%	-17	16µM*	-7%	u	3%
Cc1noc(C)c1C(=O)OCC(=O)Nc1ncc(Cl)c(C)c1Cl	x	33	x	-1%	-9%	-16%
COc1cc(/C=C/C(=O)OCC(=O)NCc2ccco2)ccc1OC(F)F	4µM*	0	2.5µM*	14%	3%	5%
SMILES	VP16 counter	IL-1B inflam inh	RORgamma inh	ELG1 repair inh	DT40 TDP1 no CPT	TDP1 cell CPT
O=C1N[C@H](Cc2ccccc2)COC(=O)[C@@H](Cc2ccc(F)cc2)C/C=C\C[C@H]1CC(=O)N(CCO)Cc1ccccc1	x	-59*	x	u	26µM*	u
Cc1cn([C@H]2C[C@H](O)[C@@H](CNCc3cccn3-c3nccs3)O2)c(=O)[nH]c1=O	x	-8	x	x	-19%	-23%
COc1cccc(C2C(C(=O)Nc3ccccc3)=C(C)N=c3s/c(=C/c4ccc(OCC(=O)O)cc4)c(=O)n32)c1 (stereo not given)	-4%	1	12%	-4%	-19%	5%
CC(=O)NCCNc1nc2cc(-c3ccc(C(=O)N4CCN(C)CC4)cc3)sc2c(=O)n1C	x	18	x	x	1%	9%
CCOC(=O)/C(=C\C=C1/Sc2cc(OCC)c(OCC)cc2N1CC)C(C)=O	-7%	-93*	40%	16µM*	2.3µM*	1.8µM*
CC(=O)Nc1ccc(S(=O)(=O)NCc2ccc3c(c2)CCN3C(C)=O)cc1	x	x	x	x	-21%	-6%
CC(C)NC(=O)[C@H](CSCc1ccccc1)N1Cc2ccccc2C1=O	-15%	-5	-1%	-3%	-5%	7%
COc1ccc(-c2nc3c4cnn(-c5ccccc5F)c4ncn3n2)cc1	x	x	x	x	-4%	9%
Cc1ccc(-c2cc3c(n2-c2ccc(F)cc2)CC(C)(C)CC3=O)cc1	x	x	x	x	18µM*	16µM*
CS(=O)(=O)Nc1cccc(-c2nc(NCCN3CCOCC3)c3ccccc3n2)c1	5%	x	6%	x	u	-3%
Cc1c(COc2ccc3ccccc3c2)nnn1CC(=O)NS(=O)(=O)c1ccccc1C(F)(F)F	x	29	x	x	24%	0%
CC1CCN(S(=O)(=O)c2ccc3c(c2)N(CC(=O)Nc2ccc(F)c(Cl)c2)C(=O)CO3)CC1	x	x	x	x	15µM*	23µM*
CCc1ncc(CN2CCCC(C(=O)Nc3cccc(-c4cccc(C)c4)c3)C2)cn1 (stereo not given)	-5%	-7	0%	-2%	u	u
CCCOc1c(Br)cc(C(N)=O)cc1OCC	-8%	18	11%	u	u	23µM*
COc1ccc(NCc2cc3cc4c(cc3n(CC(=O)Nc3ccccc3)c2=O)OCO4)cc1	x	x	x	x	4.1µM*	5.2µM*
COC(=O)NC(=C(Cl)Cl)S(=O)(=O)c1ccccc1	18µM*	-118*	10µM*	x	10µM*	6.5µM*
CN(C)c1ccc(-c2nn3c(-c4ccc(Cl)cc4)nnc3s2)cc1	-3%	22	1%	0%	u	-1%
Cc1cc2[nH]c(=O)c(=O)[nH]c2cc1S(=O)(=O)Nc1cccc(C(F)(F)F)c1	x	x	x	x	-1%	1%
C=CCOc1c(Br)cc(CNn2cn[nH]c2=S)cc1OC	-2%	9	10µM*	13%	-12%	-3%
CCCN1CNC(=S)N(CC2CCCO2)C1 (stereo not given)	u	11	u	u	2%	11%

Screens deposited in PubChem BioAssay by National Center for Advancing Translational Sciences (NCATS).
